PubChem BioAssay AID485317 (Broad Institute, 2010)
Screen size: about 290,000 compounds; about 11,000 (3.8%) were called active.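 The calls were made as follows: active = mean replicate inhibition above about 79%, with every replicate also reaching it (limit read from the data); inconclusive = only one of the two criteria met; inactive = mean below limit and not every replicate reaching it.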 The list comes from a sample in which actives are over-represented; it also holds similar structures and randomly drawn compounds.

molecular target: FAD-linked sulfhydryl oxidase ALR (Homo sapiens) (UniProt P55789); experiment: ALR-catalysed DTT oxidation blockers – biochemical, H2O2 detection, HRP-luminol luminescence, single point, primary screen (AID 485317); conditions: purified ALR, hits give high values, concentration not given here
Sequence (P55789 whole entry, looked up): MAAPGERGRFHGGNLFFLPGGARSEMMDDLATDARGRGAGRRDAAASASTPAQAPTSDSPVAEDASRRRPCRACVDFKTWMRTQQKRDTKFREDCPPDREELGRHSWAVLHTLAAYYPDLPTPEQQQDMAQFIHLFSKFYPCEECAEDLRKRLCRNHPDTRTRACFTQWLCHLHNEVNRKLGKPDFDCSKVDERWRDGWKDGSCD

Q: Which inhibition does the source give for Cc1cc(N2CCCC2)ccc1NC(=O)COc1ccc(Cl)cc1 here?
A: The inhibition was -0.012% (inactive).

Q: CC(C)(C)Nc1c(N)c(=O)oc2ccccc12 was tested. Which inhibition did it give?
A: The inhibition was 72.1% (inactive).

Q: Which inhibition does the source give for CN(c1ccc(O)cc1)c1nc(-c2cccnc2)cs1 here?
A: The inhibition was 95.1% (active).

Q: With O=C(CC(=O)Nc1ccc(Cl)c(Cl)c1)N/N=C/c1ccc(O)cc1 as the molecule, how does the inhibition read?
A: Its inhibition is 98.1% (active).

Q: Which inhibition does the source give for Cn1c(SCC(=O)Nc2cccc(O)c2)nnc1-c1ccc(S(=O)(=O)N2CCOCC2)cc1 here?
A: Its inhibition is 16.7% (inactive).

Q: Which inhibition does the source give for c1ccc(Nc2nc(N3CCOCC3)c3ccccc3n2)cc1 here?
A: Its inhibition is 48.8% (inactive).

Q: For CC(=O)c1ccc(-c2nnc(CCC(=O)N(C)Cc3cnc4ccccn34)o2)s1, which inhibition is on record?
A: The inhibition was 96.1% (active).

Q: For CCCN1C2CCCC1CC(NC(=O)c1cccc(OC)c1)C2 (stereo not given), which inhibition is on record?
A: Its inhibition is -4.94% (inactive).

Q: With CN(C)CCCN(C(=O)c1ccc(S(=O)(=O)N2CCCCCC2)cc1)c1nc2cc3c(cc2s1)OCCO3 as the molecule, how does the inhibition read?
A: The inhibition was -4.06% (inactive).

Q: For COc1ccc(C2(c3ccc(OC)cc3)NC(=O)N(CC(=O)Nc3cc(C)on3)C2=O)cc1, which inhibition is on record?
A: The inhibition was -0.145% (inactive).

Q: Which inhibition does the source give for CN(CCc1ccccc1)C(=O)c1cccc(NC(=O)Cc2ccc([N+](=O)[O-])cc2)c1 here?
A: Its inhibition is 1% (inactive).

Q: How did the inhibition turn out when COc1ccc(C(=O)C(C)OC(=O)c2cccc(S(=O)(=O)Nc3c(C)n(C)n(-c4ccccc4)c3=O)c2)cc1 (stereo not given) was run?
A: The inhibition was -0.831% (inactive).

Q: How did the inhibition turn out when COc1cc(SC#N)ccc1N=Cc1c(C)[nH]n(-c2ccc(C)cc2)c1=O was run?
A: The inhibition was 99.6% (active).

Q: Cc1ccc(NC(=O)C/C(N)=N/O)cc1Cl was tested. Which inhibition did it give?
A: The inhibition was -7.95% (inactive).

Q: With COc1ccccc1CN1CC(C(=O)NCCc2cn[nH]c2)CCC1=O (stereo not given) as the molecule, how does the inhibition read?
A: The inhibition was -0.59% (inactive).

Q: Which inhibition does the source give for C=CCNC(=O)C1CC2c3ccccc3C1c1ccccc12 (stereo not given) here?
A: The inhibition was -7.82% (inactive).

Q: With CCOc1ccc(C(=O)NCC(=O)N2CCCCCCC2)cc1OCC as the molecule, how does the inhibition read?
A: Its inhibition is -5.97% (inactive).

Q: Which inhibition does the source give for Cc1onc(-c2c(F)cccc2Cl)c1C(=O)OCC(=O)N1C(C)CCCC1C (stereo not given) here?
A: Its inhibition is -4.37% (inactive).

Q: With CC(C)c1c(C(=O)N/N=C/c2ccc(-c3ccccc3)cc2)nnn1-c1nonc1N as the molecule, how does the inhibition read?
A: Its inhibition is -10.7% (inactive).

Q: CC(C)NC(=O)Nc1cccc2c1O[C@@H](CN(C)S(=O)(=O)c1ccc(F)cc1)[C@@H](C)CN([C@H](C)CO)C2=O was tested. Which inhibition did it give?
A: The inhibition was -3.22% (inactive).

Q: Which inhibition does the source give for O=C(c1cc2ccccc2o1)N1CCN(S(=O)(=O)c2ccc(Cl)s2)CC1 here?
A: The inhibition was -0.962% (inactive).

Q: For Nc1ccccc1Sc1cc(Cl)nnc1Cl, which inhibition is on record?
A: Its inhibition is 1.19% (inactive).

Q: CN(C(=O)Cn1nnc(-c2ccc(F)cc2)n1)C1CCS(=O)(=O)C1 (stereo not given) was tested. Which inhibition did it give?
A: The inhibition was -4.28% (inactive).

Q: With COC(=O)CNS(=O)(=O)c1ccc(OC)cc1 as the molecule, how does the inhibition read?
A: Its inhibition is -8.89% (inactive).

Q: With CC(=O)N/N=C(\C)c1ccc(Br)cc1Br as the molecule, how does the inhibition read?
A: Its inhibition is -9.48% (inactive).

Q: Cc1cccc(C(C)C)c1NC(=O)COC(=O)C1CC(=O)N(Cc2ccccc2)C1 (stereo not given) was tested. Which inhibition did it give?
A: The inhibition was -1.43% (inactive).

Q: O=c1[nH]c(/C=C/c2cccc(Br)c2)nc2ccccc12 was tested. Which inhibition did it give?
A: Its inhibition is -2.23% (inactive).

Q: For CO[C@@H]1[C@@H](OC(N)=O)[C@@H](O)C(Oc2ccc3c(O)c(NC(=O)c4ccc(O)c(CC=C(C)C)c4)c(=O)oc3c2C)OC1(C)C (stereo not given in full), which inhibition is on record?
A: The inhibition was 1.83% (inactive).

Q: Which inhibition does the source give for CCn1c(CNS(=O)(=O)c2ccc(Cl)cc2)n[nH]c1=S here?
A: Its inhibition is 21.4% (inactive).

Q: How did the inhibition turn out when Cn1c(CNC(=O)c2ccccc2F)nnc1SCc1ccc(F)cc1 was run?
A: The inhibition was -2.09% (inactive).

Q: How did the inhibition turn out when Cc1ccc(C(=O)OCC(=O)NCc2cc(C)c(O)c(C)c2)cc1S(=O)(=O)N1CCCCC1 was run?
A: The inhibition was 14.9% (inactive).

Q: How did the inhibition turn out when COc1cc(/C=C2\CCCc3c2nc2ccccc2c3C(=O)O)cc(Cl)c1O was run?
A: The inhibition was 98.2% (active).

Q: Which inhibition does the source give for Cc1cc(O)c(Sc2ccccc2)c(=O)o1 here?
A: The inhibition was -17.8% (inactive).

Q: Which inhibition does the source give for O=C(C1Cc2ccccc2CN1C(=O)c1ccco1)N1CCN(c2ccccc2)CC1 (stereo not given) here?
A: Its inhibition is 50.3% (inactive).

Q: Which inhibition does the source give for O=C(O)c1cc(S(=O)(=O)Nc2ccc3cn[nH]c3c2)ccc1Br here?
A: The inhibition was 42.7% (inactive).

Q: For C=CC[C@H](CC(=O)OC(C)(C)C)C(=O)OC[C@H]1CCCN1C(=O)[C@H](CC=C)CC(=O)N(CCO)Cc1ccccc1, which inhibition is on record?
A: Its inhibition is -5.27% (inactive).

Q: How did the inhibition turn out when CN(C(=O)c1cccc(NC(=O)C2CCN(C(=O)OC(C)(C)C)CC2)c1)C1CCC1 was run?
A: The inhibition was 4.19% (inactive).

Q: For N#C/C(=C\c1ccc(-c2cccc([N+](=O)[O-])c2)o1)C(=O)NCCN1CCOCC1, which inhibition is on record?
A: Its inhibition is -9.22% (inactive).

Q: How did the inhibition turn out when O=C(C1CC1)N1CCN=C1SCc1ccc(Cl)cc1 was run?
A: Its inhibition is 98.3% (active).

Q: Which inhibition does the source give for O=c1c2c(nc3n1CCCCC3)sc1c(O)cccc12 here?
A: Its inhibition is 94.5% (active).

Q: O=C(CN1C(=O)NC2(CCCC2)C1=O)Nc1cc(C(F)(F)F)ccc1N1CCOCC1 was tested. Which inhibition did it give?
A: The inhibition was -1.5% (inactive).

Q: Cc1nnc(SCC(=O)N2CCOCC2)[nH]c1=O was tested. Which inhibition did it give?
A: Its inhibition is 3.8% (inactive).

Q: For COc1ccc(N2CCN(C(CNS(=O)(=O)c3ccc(C)cc3)c3ccccc3)CC2)cc1 (stereo not given), which inhibition is on record?
A: The inhibition was -0.191% (inactive).

Q: For CC(C)Cn1c(SCC(=O)Nc2ccc(Cl)cc2F)nc(O)cc1=O, which inhibition is on record?
A: Its inhibition is 98.5% (active).

Q: Nc1nonc1-n1nnc(C(=O)N/N=C/c2ccccc2O)c1CN1CCCC1 was tested. Which inhibition did it give?
A: The inhibition was -0.481% (inactive).

Q: With C=CCc1cc(S(=O)(=O)c2ccc(O)c(CC=C)c2)ccc1O as the molecule, how does the inhibition read?
A: Its inhibition is 87.7% (active).

Q: How did the inhibition turn out when CC(C)CN(C(=O)CSc1nncn1C)C1CCS(=O)(=O)C1 (stereo not given) was run?
A: The inhibition was 0.148% (inactive).

Q: With COc1ccc(C(O)(C2CCCCC2)C(CN2CCCC2)c2ccccc2)cc1 (stereo not given) as the molecule, how does the inhibition read?
A: The inhibition was -2.71% (inactive).

Q: COc1ccc(-c2nc(CS(=O)CC(=O)N3CCc4ccccc4C3)c(C)o2)cc1 (stereo not given) was tested. Which inhibition did it give?
A: The inhibition was 99% (active).

Q: Which inhibition does the source give for COc1ccc(C2NC(=O)c3ccccc3N2)cc1 (stereo not given) here?
A: The inhibition was 0.0966% (inactive).

Q: Which inhibition does the source give for O=C(c1ccc(NS(=O)(=O)c2ccc3[nH]c(=O)[nH]c3c2)cc1)N1CCCCC1 here?
A: Its inhibition is 0.0938% (inactive).

Q: For COc1ccc(S(=O)(=O)N2CCOC23CCN(S(=O)(=O)c2ccc([N+](=O)[O-])cc2)CC3)cc1, which inhibition is on record?
A: Its inhibition is 0.209% (inactive).

Q: For C#CCN(N(C)c1ncc(C(F)(F)F)cc1Cl)S(=O)(=O)c1ccc2ccccc2c1, which inhibition is on record?
A: The inhibition was 89.2% (active).

Q: Which inhibition does the source give for COCCn1c(C)cc(C(=O)COC(=O)CNC(=O)c2ccco2)c1C here?
A: Its inhibition is 0.463% (inactive).

Q: How did the inhibition turn out when Cc1cccc(-c2nc(CS(=O)CC(=O)NC(C)CCc3ccccc3)c(C)o2)c1 (stereo not given) was run?
A: The inhibition was 92% (active).

Q: How did the inhibition turn out when CN(CC(=O)NC1CCCCC1)S(=O)(=O)c1ccc(Br)s1 was run?
A: The inhibition was -15% (inactive).

Q: Which inhibition does the source give for COC(=O)c1ccc(/C=C/c2c(-c3ccc(OC)cc3)sc3ccccc23)cc1 here?
A: Its inhibition is 2.88% (inactive).

Q: CCN(CC)CCNC(=O)c1ccc(NC(=O)c2cc(-c3ccncc3)nc3ccccc23)cc1 was tested. Which inhibition did it give?
A: Its inhibition is -5.03% (inactive).

Q: How did the inhibition turn out when Cc1cccc(N2CCN(c3ccc(NC(=O)/C=C\C(=O)O)cc3)CC2)c1 was run?
A: Its inhibition is 99% (active).

Q: Cc1ccc(OCC(=O)Oc2ccccc2[N+](=O)[O-])cc1 was tested. Which inhibition did it give?
A: Its inhibition is 8.6% (inactive).
